Most compounds without a hit are left out; they make up all but 1.5% or so of the library.
PLCg1 inh: blocks human PLC-gamma1 enzyme activity. P19174. purified PLC-gamma1, fluorogenic substrate, fluorescence. inhibition, % at 12.2 µM. 0.84% of 370,000 active; in the data active = inhibition above about 9.5%
PLC-beta3 inh: PLC-beta3 (human) inhibition, primary screen. Purified PLC-beta3, fluorogenic substrate, fluorescence. AID 720704. Q01970. inhibition, % at 12.2 µM. 0.18% of 370,000 active;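 note: 0% = median of compound wells on plate and 100% = full blocker control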
Target sequence (Q01970 whole entry, looked up): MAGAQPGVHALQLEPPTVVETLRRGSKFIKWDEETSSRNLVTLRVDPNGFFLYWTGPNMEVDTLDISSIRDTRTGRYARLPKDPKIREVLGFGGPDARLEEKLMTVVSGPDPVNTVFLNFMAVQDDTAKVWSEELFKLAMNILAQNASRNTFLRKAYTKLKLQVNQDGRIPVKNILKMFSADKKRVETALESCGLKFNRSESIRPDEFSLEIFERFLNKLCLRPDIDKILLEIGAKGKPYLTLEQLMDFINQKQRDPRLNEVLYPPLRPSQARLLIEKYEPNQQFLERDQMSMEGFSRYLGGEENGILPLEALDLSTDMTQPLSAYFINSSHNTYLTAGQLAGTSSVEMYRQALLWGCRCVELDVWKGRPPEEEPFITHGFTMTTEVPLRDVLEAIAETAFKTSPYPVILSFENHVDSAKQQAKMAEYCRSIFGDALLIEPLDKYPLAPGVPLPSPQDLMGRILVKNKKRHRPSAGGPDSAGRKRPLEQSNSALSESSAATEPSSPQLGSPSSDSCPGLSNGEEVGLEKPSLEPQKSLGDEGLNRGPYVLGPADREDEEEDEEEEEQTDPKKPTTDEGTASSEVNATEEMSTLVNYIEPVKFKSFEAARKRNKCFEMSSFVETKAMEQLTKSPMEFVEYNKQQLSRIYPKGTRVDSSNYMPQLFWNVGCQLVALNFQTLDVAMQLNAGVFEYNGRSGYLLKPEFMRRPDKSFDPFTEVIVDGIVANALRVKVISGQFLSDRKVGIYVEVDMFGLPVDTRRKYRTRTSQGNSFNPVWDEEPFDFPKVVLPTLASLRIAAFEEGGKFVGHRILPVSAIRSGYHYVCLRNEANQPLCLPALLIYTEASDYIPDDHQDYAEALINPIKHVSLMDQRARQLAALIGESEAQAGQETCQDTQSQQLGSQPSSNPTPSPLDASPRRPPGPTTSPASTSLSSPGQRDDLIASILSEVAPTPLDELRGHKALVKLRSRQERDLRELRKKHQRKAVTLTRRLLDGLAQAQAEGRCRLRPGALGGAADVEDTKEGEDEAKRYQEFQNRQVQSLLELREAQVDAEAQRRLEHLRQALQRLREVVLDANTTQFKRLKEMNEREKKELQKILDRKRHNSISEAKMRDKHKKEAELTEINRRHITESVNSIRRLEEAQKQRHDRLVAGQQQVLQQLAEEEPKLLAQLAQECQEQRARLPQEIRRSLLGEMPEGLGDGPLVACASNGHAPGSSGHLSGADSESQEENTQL
DAGLB inhibitor: blocks human DAGLB lipase activity; HEK293T DAGLB membrane lysate, EnzChek fluorogenic substrate; 0.059% of 340,000 active; inhibition, % at 5.17 µM; AID 504411; Q8NCG7; in the data active = inhibition above about 34%;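 note: 0% = enzyme with vehicle and 100% = wells lacking enzyme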
HGIII-sPLA2 inh: Blocks human group III sPLA2 activity. QFRET BODIPY PC-A2 liposome hydrolysis, fluorescence. inhibition, % at 12.2 µM. Q9NZ20. 0.56% of 370,000 active;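 active = inhibition above mean plus 3 SD of compounds lying within the high and low control bounds, cut at about 19% in these data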;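 note: 0% = median of test compound wells and 100% = no enzyme DMSO wells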
PLCg1 ctr: PLC-gamma1 inhibition, counter-screen for PLC-beta3 hits; AID 743258; shares compounds with PLCg1 inh; inhibition, % at 12.3 µM; purified PLC-gamma1, fluorogenic substrate, fluorescence; 3.1% of 3,300 active; in the data active = inhibition above about 9.5%
PLCbeta3 conf: confirmation of human PLC-beta3 inhibitors | purified PLC-beta3, fluorogenic substrate fluorescence | inhibition, % at 12.3 µM | shares compounds with PLCg1 inh | 1% of 3,300 active
* marks the source's active call; other numbers are inactive results; . = not tested or not shown. Cut-off read from the data, not from the text of the source, unless noted: active = inhibition above about 11%; inactive = the rest.

SMILES	PLCg1 inh	PLC-beta3 inh	DAGLB inhibitor	HGIII-sPLA2 inh	PLCg1 ctr	PLCbeta3 conf
COc1c(/C=C2\SC(=Nc3ccccc3Cl)NC2=O)cccc1[N+](=O)[O-]	1.8	-8.6	10.7	-10.8	.	.
COC(=O)[C@]12C[C@H](CC(=O)NCc3ccccc3)C(=O)N(Cc3cccc4ccccc34)C1=C[C@H](C(C)C)O[C@@H]2C1CC1	-0.9	-0.9	.	-17.0	.	.
CSc1nc(C)c(Cc2ccccc2)c(=O)[nH]1	10.9*	-0.4	0.8	3.7	-10.7	-2.9
COc1ccc(S[C@]2(C(=O)N(C)C)CC(=O)N(c3ccsc3)[C@@H]2c2ccc(OC)cc2)cc1	2.5	3.4	.	-5.0	.	.
COc1ccc(S[C@]2(C(=O)N3CCN(C(C)=O)CC3)CC(=O)N(C(=O)C3CC3)[C@@H]2c2ccc(OC)cc2)cc1	-1.0	-1.0	.	2.2	.	.
C#CCNC(=O)C[C@H]1C[C@@]2(C(=O)OC)C(=C[C@H](C(C)C)O[C@@H]2C2CC2)N(Cc2cccc3ccccc23)C1=O	9.5*	-0.6	.	-9.5	-7.4	-1.5
CCCC(C)C(=O)Nc1cccc(NC(C)=O)c1 (stereo not drawn)	12.3*	7.5	2.0	2.5	-6.1	-3.5
C=CCn1c(C)nnc1SCC(=O)Nc1ccc2c(c1)OCCO2	-3.5	-0.1	-1.8	9.0	.	.
O=C(CSc1nc2ccccc2s1)Nn1cnnc1	1.8	0.5	-0.5	0.6	.	.
C=CCCC(=O)N(Cc1ccccc1)c1ccccc1C(=O)Nc1cc(OC)ccc1OC	-8.6	-16.0	.	-2.9	.	.
CCCOP(=O)(c1ccc(N(C)C)cc1)C(O)c1ccccc1OC (stereo not drawn)	10.5*	5.4	0.2	10.1	-1.1	0.8
O=C1c2ccccc2C(=O)N1CCc1nc2ccccc2c(=O)n1CCCn1ccnc1	-2.5	1.5	-2.9	-7.2	.	.
COc1ccccc1-c1cnnc(N/N=C/c2ccc(-c3cccc(Br)c3)o2)n1	12.0*	1.0	3.7	10.2	8.4	4.6
Nn1c(SCC(=O)Nc2nccs2)nnc1-c1cc(-c2ccccc2)n[nH]1	-0.7	-2.3	.	-5.4	.	.
C[C@H]1[C@@H](OC(=O)NCc2ccccc2)CC[C@@]23CCCN2C(=O)CCC[C@@H]13	1.9	1.4	.	3.8	.	.
Cc1cc(NS(=O)(=O)c2ccc(NC(=O)CSc3nnc(SCc4ccc(Cl)cc4)s3)cc2)nc(C)n1	0.3	-5.0	.	-57.8	.	.
CC(=O)N1CCOc2ccc(S(=O)(=O)Nc3ccc(C)cn3)cc21	2.7	-12.5	3.4	6.4	.	.
CC(C)(C)OC(=O)CNC(=O)c1[nH]cnc1C(=O)Nc1ccc(CNC(=O)OC(C)(C)C)cc1	7.4	12.6*	-0.9	-4.5	-0.8	-2.1
COC(=O)[C@]12C[C@H](CC(=O)NCc3ccc(C)o3)C(=O)N(Cc3ccccc3)C1=C[C@H](C1CCCC1)O[C@@H]2C	6.8	12.0*	.	-14.1	-7.8	-3.9
COc1cccc(C(=O)Nc2cccc3ccccc23)c1	15.5*	3.5	-1.5	-1.9	3.4	1.6
CCOCCCNC(=O)C(c1ccc(C)cc1)N(Cc1ccc2c(c1)OCO2)C(=O)CNC(C)=O (stereo not drawn)	13.2*	-0.4	-1.1	-5.8	-26.5	-11.7
O=C1c2cccnc2C(=O)N1CO	-1.3	5.8	0.5	3.8	.	.
O=C(O[C@H]1CC[C@@]23CCCN2C(=O)CCC[C@H]3C1)N1CCN(c2ccccc2)CC1	1.5	2.9	.	4.8	.	.
CC1(C(=O)NS(=O)(=O)c2cccs2)CCN1C(=O)c1ccccc1 (stereo not drawn)	2.6	4.0	.	13.9	.	.
Cc1cc(C)cc(N(CC(=O)Nc2cc(C)ccc2C)S(=O)(=O)c2c(C)[nH]c(=O)[nH]c2=O)c1	10.3*	-7.5	3.0	-28.3	-4.2	-5.2
SMILES	PLCg1 inh	PLC-beta3 inh	DAGLB inhibitor	HGIII-sPLA2 inh	PLCg1 ctr	PLCbeta3 conf
Cc1ccc(-n2nc3c(c2NC(=O)c2ccc4c(c2)OCO4)CS(=O)C3)cc1 (stereo not drawn)	11.2*	6.4	-1.2	-2.0	-2.7	2.9
CC1=NN(c2ccccc2)C(=O)/C1=C\c1cn(-c2ccccc2)nc1C	-1.7	-2.1	0.9	4.1	.	.
COC(=O)[C@]12C[C@H](CC(=O)N3CCCC3)C(=O)N(CCC3=CCCCC3)C1=C[C@H](C1CCCC1)O[C@@H]2C	10.9*	0.9	.	9.5	-3.0	-0.2
Cn1c(=O)[nH]c(=O)c2c1nc(N1CCOCC1)n2CCSc1nnnn1-c1ccccc1	-0.4	5.1	0.3	-5.2	.	.
CCCNC(=O)C(Cc1cccc(Cl)c1)NC(=O)c1ccccc1 (stereo not drawn)	5.1	13.9*	-3.7	9.1	-1.5	2.2
CCC(C)NC(=O)c1ccccc1NC(=O)COc1ccc(OC)cc1 (stereo not drawn)	10.8*	5.7	-5.0	8.8	-3.0	0.1
O=C(Nc1ncc2c(n1)CC(c1cccc(Cl)c1)CC2=O)c1ccco1 (stereo not drawn)	18.7*	-3.6	-0.6	0.1	-6.5	-1.7
O=C(/C=C/c1cccc([N+](=O)[O-])c1)NCc1cccnc1	2.6	11.2*	-0.2	2.8	-5.9	-0.3
COc1ccc(CC(NC(C)=O)C(=O)NC2CCN(C(=O)Nc3ccccc3C)CC2)cc1OC (stereo not drawn)	10.5*	-5.2	0.3	16.9	-4.7	-1.5
Cc1ccc2[nH]c(O)c(N=Nc3ccccc3C)c2c1	-6.3	-16.7	-2.3	9.7	.	.
O=C(Nc1ccccc1C(F)(F)F)c1ccc(F)c(S(=O)(=O)N2CCOCC2)c1	13.1*	3.9	-2.3	7.3	0.7	-4.3
Cc1cc(C)c(OCCCCN(C)Cc2ccccc2)c(C)c1	13.4*	0.6	-11.7	-14.9	-3.1	1.1
COCC(O)CSc1c([N+](=O)[O-])nc(C)n1Cc1ccc(OC)c([N+](=O)[O-])c1 (stereo not drawn)	10.2*	2.5	2.8	6.7	7.4	4.8
CCOC(=O)c1c(S(=O)(=O)Nc2ccc(F)cc2Cl)c(C)n(C)c1C	11.4*	0.5	-2.4	6.5	-1.8	-1.3
Oc1ccc(/C=N/NC(=S)Nc2cccnc2)c(O)c1	-111.8	-127.5	1.8	-7.2	.	.
O=C(NC1CCC1)C1CCC(=O)N(Cc2ccccc2F)C1 (stereo not drawn)	4.2	0.2	-2.4	5.7	.	.
COc1cccc(NC(=O)C2CCCN2C(=O)NCc2ccccc2)c1 (stereo not drawn)	-0.8	-1.9	.	16.9	.	.
COC(=O)[C@]12C[C@H](CC(=O)NCc3cccs3)C(=O)N(Cc3cccc4ccccc34)C1=C[C@H](C(C)(C)C)O[C@@H]2C	5.3	-58.6	.	-14.8	.	.
Cc1cc(C(=O)Nc2ccc(Cl)c(Cl)c2)n(-c2ccccc2)n1	-0.5	1.1	.	-18.5	.	.
CCCNC(=O)c1cccc(Cn2nc(C)c(Br)c2C)c1	12.2*	7.9	0.6	4.8	-2.4	0.2
O=C1[C@H](Cc2ccccc2)NCCCC[C@@H](c2ccc(Cl)cc2)N1Cc1ccccc1	16.2*	1.4	8.7	2.1	0.8	2.3
